# Measurements: PubChem BioAssay AID2283112 (EPA ToxCast)
# Records with an inconclusive call do not appear. Calls of active or inactive are those of the source. Rule for the calls: active = hit-call score of the fitted dose curve at least 0.9, where 1 is the maximum; inconclusive = response in the unintended direction; inactive = score below 0.9.
# Molecular target: rat CYP1A1, Cyp1a1 (gene 24296) (UniProt P00185)
# Test: NVS_ADME_rCYP1A1: NovaScreen (NVS) CYP450-related Enzyme Activity (ADME) Assay for rat CYP1A1
# Experimental: NVS_ADME_rCYP1A1 is a biochemical, single-readout assay that uses extracted gene-proteins from baculovirus-insect cells in a cell-free assay. Measurements were taken 1 hour after chemical dosing in a 96-well plate.NVS_ADME_rCYP1A1 is one of one assay component(s) measured or calculated from the NVS_ADME_rCYP1A1 assay. It is designed to make measurements of enzyme activity, a form of enzyme reporter, as detected with fluorescence intensity signals by Fluorescence technology.Data from the assay component NVS_ADME_rCYP1A1 was analyzed into 1 assay endpoint. This assay endpoint, NVS_ADME_rCYP1A1, was analyzed in the positive analysis fitting direction relative to Acetonitrile as the negative control and baseline of activity. Using a type of enzyme reporter, loss-of-signal activity can be used to understand changes in the enzymatic activity as they relate to the gene Cyp1a1. Furthermore, this assay endpoint can be referred to as a primary readout, because this assay has produced multiple assay endpoints where this one serves a enzymatic activity function. To generalize the intended target to other relatable targets, this assay endpoint is annotated to the cyp intended target family, where the subfamily is xenobiotic metabolism. […]
# Chain of rat CYP1A1, Cyp1a1 (gene 24296) (P00185 whole entry, looked up): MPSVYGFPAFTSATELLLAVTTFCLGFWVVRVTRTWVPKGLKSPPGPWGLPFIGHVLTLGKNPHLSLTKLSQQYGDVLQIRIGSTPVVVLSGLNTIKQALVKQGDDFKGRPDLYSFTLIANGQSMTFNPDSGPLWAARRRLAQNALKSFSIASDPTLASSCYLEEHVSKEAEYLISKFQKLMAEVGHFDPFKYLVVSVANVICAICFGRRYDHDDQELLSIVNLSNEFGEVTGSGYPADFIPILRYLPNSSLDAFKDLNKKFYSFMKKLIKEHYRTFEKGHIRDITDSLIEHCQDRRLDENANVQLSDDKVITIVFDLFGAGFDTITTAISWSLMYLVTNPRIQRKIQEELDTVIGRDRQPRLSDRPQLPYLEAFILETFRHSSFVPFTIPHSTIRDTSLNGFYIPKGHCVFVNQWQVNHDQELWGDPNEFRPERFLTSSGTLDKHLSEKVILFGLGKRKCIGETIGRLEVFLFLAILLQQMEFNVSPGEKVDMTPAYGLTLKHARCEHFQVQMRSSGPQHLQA
smiles,measurement,value
C=CCOC(Cn1ccnc1)c1ccc(Cl)cc1Cl (stereo unspecified),AC50,7.73 µM (active)
